Source: PubChem BioAssay AID1159580 (chemical genetic matrix, 2015)
Several values for one entry are separate records, joined by “and”; a condition that tells them apart may be missing. Equal values may be shown once. Out of some 5,500 compounds screened, about 2,000 (36%) were called active. Not shown: some 18% with an inconclusive outcome. Cut-off read from the data, not from the text of the source: active = normalized growth mostly below about 0.91 (no sharp cut-off); inconclusive = no clear call, values can overlap the other calls; inactive = mostly above about 0.92. This is one part of the list.

Experiment: chemical genetic growth profiling, strain panel (AID 1159580);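 note: tested at 20 µM; growth read once vehicle control cultures reached saturation at 30 °C; 1 = growth at the plate median or of vehicle wells; lower values mean less growth of the strain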
Conditions: S. cerevisiae deletion strains, growth OD

Measured: normalized growth

CO[C@H]1CC(O[C@@H]2/C(C)=C/C[C@@H]3C[C@@H](C[C@]4(CC[C@H](C)[C@@H](C5CCCCC5)O4)O3)OC(=O)[C@@H]3C=C(C)/C(=N\O)[C@H]4OC/C(=C\C=C\[C@@H]2C)[C@]43O)O[C@@H](C)C1O (some centres undefined)
0.882 (inactive) and 0.512 (active): locus YJL095W, strain BCK1, stronger effect = lower value
inactive: locus YAL013W, strain DEP1, stronger effect = lower value 0.956 | locus YAL021C, strain ccr4, stronger effect = lower value 1.09 | locus YAL026C, strain drs2, stronger effect = lower value 1.02 | locus YAL030W, strain snc1, stronger effect = lower value 1.02 | locus YBL061C, strain skt5, stronger effect = lower value 0.989 | locus YBR009C, strain hhf1, stronger effect = lower value 1.03 | locus YBR021W, strain FUR4, stronger effect = lower value 0.952 | locus YBR023C, strain chs3, stronger effect = lower value 0.991 | locus YBR171W, strain sec66, stronger effect = lower value 0.988 | locus YBR229C, strain ROT2, stronger effect = lower value 0.992 | locus YBR279W, strain paf1, stronger effect = lower value 1.01 | locus YCL011C, strain gbp2, stronger effect = lower value 1 | locus YCL016C, strain dcc1, stronger effect = lower value 1.01 | locus YCL029C, strain bik1, stronger effect = lower value 0.984 | locus YCL061C, strain MRC1, stronger effect = lower value 1.02 | locus YCL069W, strain vba3, stronger effect = lower value 1.02 | locus YCR088W, strain abp1, stronger effect = lower value 1.02 | locus YDL005C, strain med2, stronger effect = lower value 1.02 | locus YDL035C, strain GPR1, stronger effect = lower value 0.949 | locus YDL040C, strain nat1, stronger effect = lower value 1.02 | locus YDL074C, strain BRE1, stronger effect = lower value 0.979 | locus YDL101C, strain DUN1, stronger effect = lower value 0.979 | locus YDL134C, strain PPH21, stronger effect = lower value 0.96 | locus YDL192W, strain arf1, stronger effect = lower value 0.989 | locus YDR001C, strain nth1, stronger effect = lower value 1.01 | locus YDR069C, strain doa4, stronger effect = lower value 1 | locus YDR101C, strain arx1, stronger effect = lower value 0.998 | locus YDR150W, strain NUM1, stronger effect = lower value 0.984 | locus YDR162C, strain NBP2, stronger effect = lower value 0.928 | locus YDR195W, strain ref2 0.883 | locus YDR297W, strain sur2, stronger effect = lower value 1.02 | locus YDR318W, strain mcm21, stronger effect = lower value 0.992 | locus YDR334W, strain swr1, stronger effect = lower value 1.02 | locus YDR335W, strain msn5, stronger effect = lower value 0.982 | locus YDR388W, stronger effect = lower value 0.991 | locus YDR392W, strain spt3, stronger effect = lower value 0.979 | locus YDR502C, strain sam2, stronger effect = lower value 0.983 | locus YEL003W, strain gim4, stronger effect = lower value 1.01 | locus YEL037C, strain rad23, stronger effect = lower value 1.02 | locus YEL061C, strain CIN8 (second series), stronger effect = lower value 1.02 | locus YEL061C, strain CIN8, stronger effect = lower value 0.987 | locus YER015W, strain faa2, stronger effect = lower value 0.997 | locus YER016W, strain bim1, stronger effect = lower value 0.989 | locus YER110C, stronger effect = lower value 0.994 | locus YER111C, strain swi4, stronger effect = lower value 1.02 | locus YER155C, strain BEM2 (second series), stronger effect = lower value 1 | locus YER155C, strain BEM2, stronger effect = lower value 1.02 | locus YER167W, strain BCK2, stronger effect = lower value 0.994 | locus YFR010W, strain ubp6, stronger effect = lower value 1.02 | locus YGL078C, strain dbp3, stronger effect = lower value 0.975 | locus YGL086W, strain mad1, stronger effect = lower value 1.01 | locus YGL167C, strain pmr1, stronger effect = lower value 1.01 | locus YGL173C, strain kem1, stronger effect = lower value 1.02 | locus YGL227W, strain vid30, stronger effect = lower value 1.03 | locus YGL240W, strain doc1, stronger effect = lower value 1.1 | locus YGL248W, strain PDE1, stronger effect = lower value 1 | locus YGL253W, strain hxk2, stronger effect = lower value 1.01 | locus YGR135W, strain pre9, stronger effect = lower value 0.974 | locus YGR252W, strain gcn5, stronger effect = lower value 1.06 | locus YHR013C, strain ard1, stronger effect = lower value 0.861 | locus YHR027C, strain rpn1, stronger effect = lower value 0.994 | locus YHR079C, strain IRE1 (second series), stronger effect = lower value 0.988 | locus YHR094C, strain hxt1, stronger effect = lower value 1 | locus YHR129C, strain ARP1, stronger effect = lower value 0.99 | locus YHR142W, strain chs7, stronger effect = lower value 1.01 | locus YHR200W, strain rpn10, stronger effect = lower value 0.988 | locus YIL066C, strain RNR3, stronger effect = lower value 0.984 | locus YIL073C, strain SPO22, stronger effect = lower value 0.801 | locus YIL125W, strain kgd1, stronger effect = lower value 0.992 | locus YIR030C, strain dcg1, stronger effect = lower value 1 | locus YJL092W, strain hpr5, stronger effect = lower value 1.02 | locus YJL095W, strain BCK1 (second series), stronger effect = lower value 1.02 | locus YJL115W, strain asf1, stronger effect = lower value 1.04 | locus YJL129C, strain trk1, stronger effect = lower value 0.901 | locus YJL134W, strain LCB3, stronger effect = lower value 0.984 | locus YJL154C, strain vps35, stronger effect = lower value 1.02 | locus YJL164C, strain tpk1, stronger effect = lower value 1.01 | locus YJL166W, strain qcr8, stronger effect = lower value 1.02 | locus YJL168C, strain set2, stronger effect = lower value 0.997 | locus YJL187C, strain SWE1 (second series), stronger effect = lower value 0.99 | locus YJL187C, strain SWE1, stronger effect = lower value 1.01 | locus YJR043C, strain POL32, stronger effect = lower value 0.977
active: locus YBR231C, strain swc5, stronger effect = lower value 0.877 | locus YDL185W, strain tfp1, stronger effect = lower value 0.0713 | locus YDR137W, strain rgp1, stronger effect = lower value 0.39 | locus YDR159W, strain sac3, stronger effect = lower value 0.756 | locus YHR079C, strain IRE1, stronger effect = lower value 0.831
0.993 (inactive) and 0.435 (active): locus YHR030C, strain SLT2, stronger effect = lower value
